TDP1 cell noCPT = qHTS for Inhibitors of human tyrosyl-DNA phosphodiesterase 1 (TDP1): qHTS in cells in absence of CPT; 420,000 compounds, 15% hits; Potency, µM (top dose mostly 46.2 µM), without a hit: at the highest dose activity change, negative = growth inhibition, usual class: inhibitors; DT40 Tdp1-/- hTDP1 cells, no CPT, ATP luminescence, 48 h; note: potency is the fitted concentration of half-maximal effect; nearly all actives have a fitted effect of over 55% in size
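Compound effects on proliferation are scored in DT40 Tdp1-/-;hTDP1 cells in the absence of CPT. ATP levels (CellTiter-Glo luminescence) are recorded after a ≥48 hr, 37 °C incubation.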
HT1080-NT tox = kills 2HG-producing HT-1080-NT fibrosarcoma cells. HT-1080-NT fibrosarcoma viability, CellTiter-Glo ATP luminescence, 48 h. Potency, µM (top dose mostly 46.1 µM), for the others: top-dose activity, negative = less viability, hits mostly cytotoxic. 360,000 compounds, 1.6% hits;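 note: NT is the 2HG producing partner of a matched IDH1 knockdown line; potency is the fitted concentration of half-maximal effect; 0% = DMSO-treated cells and -100% = media-only wells without cells; nearly all actives have a fitted effect of over 55% in size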
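Toxicity toward the 2HG-producing NT line was scored as %Activity, normalised to DMSO and no-cell wells, from CellTiter-Glo luminescence after 48 hours' treatment.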
TDP1 cell CPT = DT40-hTDP1 cell growth loss with CPT; chicken DT40 Tdp1-/-;hTDP1 cells + 20 nM CPT, ATP luminescence, 48 h; Potency, µM (highest dose often 46.2 µM), for the others: at the top dose activity change, negative = growth inhibition, most hits filed as inhibitors; 420,000 compounds, 12% hits; note: potency is the fitted concentration of half-maximal effect; nearly all actives have a fitted effect of over 55% in size
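Cell growth measured by CellTiter-Glo luminescence after a minimum 48 h, 37 C compound exposure with 20 nM CPT in Tdp1-knockout DT40 cells stably expressing hTDP1, seeded 400/well; qHTS titration format.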
IL-1B inflam inh = inhibitors of inflammasome signaling (IL-1 beta secretion); activity change, % at 57.5 µM; THP-1 LPS/ATP IL-1B secretion, AlphaLISA, 16 h; hits give low values; 360,000 compounds, 4.7% hits; in the data active = activity change below about -50%; inconclusive = mostly about -30% to -49%
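Secreted IL-1B measured by AlphaLISA bead assay after 16 h compound exposure of THP-1 cells; compounds (final up to 57.5 uM) added 1 h before LPS (250 ng/mL) and ATP (1.25 mM) stimulation; lower signal means less secretion.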
HT1080 IDH1KD tx = HT-1080 IDH1 knockdown cell toxicity (counter line); AID 686971; Potency, µM (top dose mostly 46.1 µM), inactives show at the top dose activity, negative = toxicity, usual class: cytotoxic; 360,000 compounds, 2% hits; HT-1080 IDH1 knockdown viability, ATP luminescence, 48 h;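 note: potency is the fitted concentration of half-maximal effect; 0% = DMSO wells and -100% = cell-free medium wells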
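Knockdown cells (IDH1KD HT-1080) received compounds 2 h after plating at 750 cells/well and were kept 48 h at 37 °C in 5% FBS RPMI. A CellTiter-Glo luminescence read gave % activity for curve fitting.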
An asterisk follows results filed as active; u = inconclusive; x = not tested or not shown; [ ] = another dose, or the depositor's remark. This is a sample that favours compounds with a hit; in the whole collection about 19% have one here. Unless noted, calls come from the whole dose curve; as a rule, active = well fitted curve in the direction sought with a large enough effect; inconclusive = small, poorly fitted or top-dose-only effect, or another doubt; inactive = no such curve, though single readings can be large; an effect the other way counts as inactive or inconclusive. Unless noted, % is set by controls: 0 for no effect and ±100 for the full control effect.

SMILES | TDP1 cell noCPT | HT1080-NT tox | TDP1 cell CPT | IL-1B inflam inh | HT1080 IDH1KD tx
OCCCNc1ncnc2c1ncn2[C@H]1CN(Cc2cccs2)C[C@@H](CO)O1 | -7.2% | 1.5% | -7.2% | -8.0 | 7.8%
COc1ccc(-c2cc(C(=O)OCC(=O)c3c(N)n(C)c(=O)n(C)c3=O)c3ccccc3n2)cc1 | 1.64µM* | 20.1% | 4.11µM* | -53.5* | 11.9%
O=C(c1cc(-c2ccc3c(c2)OCO3)on1)N1CCCCC1 | -2.8% | -8.3% | 5.1% | -20.5 | -10.6%
CCOC(=O)CNC(=O)/C=C/c1ccc2c(c1)OCO2 | -18.1% | -3.4% | 0.7% | -3.6 | -27.9%
Oc1ccc(C[C@H]2CNC(=S)N2C[C@H]2CCCN2C[C@H](Cc2ccccc2)N2C[C@H](Cc3ccc(O)cc3)N(CC3CCCCCC3)C2=S)cc1 | 16.4µM* | 29.1µM* | 14.6µM* | 0.0 | 18.4µM*
CS(=O)(=O)N1CCC2(CCCN(C(=O)Nc3ccccc3)C2)CC1 | 4.2% | x | -0.2% | x | x
COCCn1c(=O)c(-c2ccccc2)nc2cnc(OC)nc21 | -7.8% | x | -17.4% | x | x
CN(C)C(CNC(=O)c1cccc(S(=O)(=O)N2CC3(C)CC2CC(C)(C)C3)c1)c1ccco1 (centres undefined) | 16.4µM* | -1.2% | u | -6.1 | 2.6%
COc1cc2c(cc1OC)C(C(=O)Nc1ccc3c(c1)OCCO3)C1c3ccccc3CCN1C2=O (centres undefined) | 23.1µM* | -15.8% | u | -13.6 | -18.4%
COCCCN=C1NN=C(c2cc(C)n(Cc3ccccc3Cl)c2C)CS1 | 2.31µM* | 4.61µM* | u | u | 7.31µM*
Cn1c(=O)oc2cc(S(=O)(=O)N3CCN(c4ccccc4F)CC3)ccc21 | -6.8% | 13.4% | 0.4% | 49.7 | -1.7%
CCCCn1nnnc1SCC(=O)c1cc(Cl)ccc1OC | -14.6% | 7.8% | -15.5% | -57.3* | 10.6%
CCOC(=O)c1cc(CC)sc1NC(=O)c1cc(OC)c(OC)c(OC)c1 | 17.8µM* | 16.9% | u | -15.8 | 17.5%
COc1ccccc1N1CCN(Cc2cnc3ccc(Cl)cn23)CC1 | 13µM* | 9.3% | 23.1µM* | 22.4 | -0.9%
N#CC(c1ccccc1)c1cnccn1 (centres undefined) | -2.8% | 14.5% | -18.8% | 4.5 | 11.7%
CCCCCn1c(SCC(=O)c2ccccc2)nc2cc(C(=O)NCC3CCCO3)ccc2c1=O (centres undefined) | 16.7% | 16.6% | 4.2% | 12.7 | 11.2%
O=[N+]([O-])c1ccccc1/C=C/c1ccc2ccccc2n1 | u | u | -39.8% | -78.9* | -21.4%
O=C(c1ccc(Oc2ccc(C(F)(F)F)cc2[N+](=O)[O-])cc1)N1CCOCC1 | 14.6µM* | -1.2% | u | 9.7 | -2.7%
CC1CCCC(C)N1C(=O)c1cc(-c2ccc3c(c2)OCO3)on1 (centres undefined) | 25.9µM* | -0.5% | u | -7.7 | -26.1%
CCC12CN3CCN(CC(C3)/C1=N\NC(=O)c1ccc(F)cc1)C2 | -30.0% | -6.9% | u | 0.0 | 10.2%
COc1ccc(CNC(=O)N2CCN(c3ccccc3)CC2)cc1 | -6.1% | 12.8% | 4.0% | -13.8 | 8.4%
CCN1CCCc2cc(CN(CCN3CCOCC3)C(=O)Nc3ccc(C)c(C)c3)ccc21 | 25.9µM* | -3.5% | u | u | -17.7%
Cc1ccc(CN2c3ccccc3S(=O)(=O)c3ccccc32)cc1 | u | x | 25.9µM* | x | x
CC(=O)N1CCC2(CC1)CCN(c1ncccn1)CC2 | -20.8% | x | 8.2% | x | x
COc1ccc(C(=O)c2c3ccc([N+](=O)[O-])cc3[n+]([O-])n2CCCC(N)=O)cc1 | 20.6µM* | -30.0% | 9.2µM* | 4.9 | -1.3%
SMILES | TDP1 cell noCPT | HT1080-NT tox | TDP1 cell CPT | IL-1B inflam inh | HT1080 IDH1KD tx
COCCN(C(=O)COC(=O)CCC(=O)c1ccc(C)cc1)c1c(N)n(Cc2ccccc2)c(=O)[nH]c1=O | -17.1% | 1.3% | -8.6% | -0.2 | 8.8%
COc1ccc(CNC(=O)c2cc3cccc4c3n2CC(C)S4)c(OC)c1 (centres undefined) | 5.17µM* | x | 9.2µM* | x | x
CCC(C(=O)NCc1ccccc1)n1c(C2CCN(C(C)=O)CC2)nc2ccccc21 (centres undefined) | -27.4% | -3.7% | -9.5% | 24.0 | -1.2%
CC1(C(=O)Nc2ccc(F)c(Cl)c2)Cc2c(-c3ccc(C(N)=O)cc3)ccnc2O1 (centres undefined) | 18.4µM* | u | 20.6µM* | -79.2* | 20.6µM*
Clc1ccc(/C=C/c2nc3ccccc3[nH]2)c(Cl)c1 | 18.4µM* | 14.6µM* | 13µM* | u | u
Cc1cnc(CNc2ccnc(-c3cccnc3)n2)cn1 | 33.9% | x | 7.9% | x | x
CC(Nc1ncnc2nc[nH]c12)c1ccccc1 (centres undefined) | 13µM* | 4.1% | 16.4µM* | 9.9 | -4.2%
COCc1cc(C)nc2sc3c(=O)n(-c4ccccc4C(F)(F)F)nnc3c12 | -29.0% | x | u | x | x
Cc1ccc(CNC(=O)Cn2c(=O)n(-c3ccccc3)c(=O)c3sccc32)cc1 | -10.9% | -7.6% | -17.3% | 18.6 | -14.5%
Cc1ccc(S(=O)(=O)N(C)C[C@@H]2OCCCC[C@H](C)Oc3ccc(NC(=O)Nc4ccc(F)cc4)cc3C(=O)N([C@H](C)CO)C[C@H]2C)cc1 | 7.31µM* | -20.2% | 13µM* | -29.0 | -26.3%
O=C(Nc1ccc(N2CCCC2)c(Cl)c1)c1ccccc1F | u | -6.2% | -27.5% | -50.4* | -5.2%
Cc1ccccc1OCC(=O)NNC(=O)CN1C(=O)c2ccccc2C1=O | 4.4% | 12.3% | 6.4% | 0.0 | 21.9%
Cc1noc(C)c1NC(=O)N(C)C[C@H]1OCCCC[C@@H](C)Oc2ccc(NC(=O)c3ccccc3)cc2C(=O)N([C@H](C)CO)C[C@@H]1C | -18.6% | -0.3% | u | -13.9 | 1.4%
CC1(C(=O)Nc2ccc(F)c(Cl)c2)Cc2c(-c3cccc(C(N)=O)c3)ccnc2O1 (centres undefined) | u | u | u | -9.9 | u
N#C[C@@H]1N(Cc2ccccc2)C(=O)[C@H]2CC3C=CC21O3 (some centres undefined) | u | 1.1% | u | -14.0 | 1.2%
COc1cccc(C=NNC(=O)c2ccncc2)c1O | 0.184µM* | u | 0.92µM* | 184.8 | 1.46µM*
COc1ccc(C(CC(=O)c2ccccc2)S(=O)(=O)c2ccc(C)cc2)cc1 (centres undefined) | 14.1µM* | 15.9% | u | -29.2 | 1.3%

High-throughput results as filed in PubChem.
